# Measurements: the supplement of paper PMC11732987, “Enantioselective OTUD7B fragment discovery through chemoproteomics screening and high-throughput optimisation” (Communications Chemistry, 2025)
# Unmarked numbers belong to inactive results.
# Experiments:
# Assay in all cases: log2 ratio of Biotin-Ahx-Ub-VS probe labelling (fragment/DMSO); higher = less target engagement (more negative = stronger competition), active = hit call of the paper (q ≤ 0.05, log2 ratio ≤ -1)
# Conditions in all cases: compound concentration: 200 uM; treatment time: 3 h
# [1] = biological target: T1, USP42 (UniProt Q9H9J4)
# T1 sequence (whole entry): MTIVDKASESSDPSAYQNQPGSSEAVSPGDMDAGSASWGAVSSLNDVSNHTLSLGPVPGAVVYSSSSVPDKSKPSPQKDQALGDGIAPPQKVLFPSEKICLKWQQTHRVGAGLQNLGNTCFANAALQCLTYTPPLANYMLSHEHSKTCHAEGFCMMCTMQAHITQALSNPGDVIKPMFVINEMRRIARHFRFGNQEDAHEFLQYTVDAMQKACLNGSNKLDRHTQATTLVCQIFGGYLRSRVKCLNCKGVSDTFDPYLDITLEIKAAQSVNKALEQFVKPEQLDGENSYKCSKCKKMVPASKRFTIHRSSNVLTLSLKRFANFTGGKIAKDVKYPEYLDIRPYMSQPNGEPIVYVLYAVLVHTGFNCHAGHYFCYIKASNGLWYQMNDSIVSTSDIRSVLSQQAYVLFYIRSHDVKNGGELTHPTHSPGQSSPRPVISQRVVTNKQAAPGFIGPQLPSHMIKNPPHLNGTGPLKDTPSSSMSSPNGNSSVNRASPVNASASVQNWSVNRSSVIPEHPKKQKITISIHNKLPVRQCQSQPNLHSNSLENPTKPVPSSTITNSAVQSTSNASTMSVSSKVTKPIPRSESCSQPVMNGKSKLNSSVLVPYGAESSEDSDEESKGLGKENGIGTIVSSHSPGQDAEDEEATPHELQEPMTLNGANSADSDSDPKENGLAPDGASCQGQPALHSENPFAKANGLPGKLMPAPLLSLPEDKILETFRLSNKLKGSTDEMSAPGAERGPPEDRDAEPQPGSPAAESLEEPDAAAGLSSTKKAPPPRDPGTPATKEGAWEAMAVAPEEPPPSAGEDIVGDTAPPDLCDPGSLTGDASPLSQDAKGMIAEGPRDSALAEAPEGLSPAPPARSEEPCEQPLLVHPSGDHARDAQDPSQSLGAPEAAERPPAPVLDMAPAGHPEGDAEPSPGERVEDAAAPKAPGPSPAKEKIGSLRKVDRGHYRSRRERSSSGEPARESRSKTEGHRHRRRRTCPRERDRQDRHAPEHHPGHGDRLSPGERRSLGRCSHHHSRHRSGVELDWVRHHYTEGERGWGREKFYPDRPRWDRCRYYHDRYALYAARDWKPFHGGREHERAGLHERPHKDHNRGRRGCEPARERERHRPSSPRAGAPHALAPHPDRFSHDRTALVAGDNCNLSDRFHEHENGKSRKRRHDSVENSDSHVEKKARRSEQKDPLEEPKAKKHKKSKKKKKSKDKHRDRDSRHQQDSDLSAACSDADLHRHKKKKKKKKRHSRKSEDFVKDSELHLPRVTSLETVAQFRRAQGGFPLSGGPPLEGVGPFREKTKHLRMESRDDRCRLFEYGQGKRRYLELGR
# How it was run: (§1)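 Labelled DUBs from HEK293T lysate were NeutrAvidin-enriched, digested with LysC and trypsin, and run by diaPASEF LC-MS/MS. Before that, each 495 µg sample in Tris/CHAPS/IGEPAL buffer with protease inhibitors was treated in triplicate with fragment at 200 µM or vehicle for 3 h, then with Biotin-Ahx-Ub-VS at 0.5 µM final for 1 h. Values are average log2 ratios of fragment over vehicle by unpaired t-test, based on global-median-normalised Spectronaut label-free quantities from proteins with ≥2 unique peptides.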
# [2] = biological target: USP46 (UniProt P62068)
# Sequence of USP46 (P62068 whole entry): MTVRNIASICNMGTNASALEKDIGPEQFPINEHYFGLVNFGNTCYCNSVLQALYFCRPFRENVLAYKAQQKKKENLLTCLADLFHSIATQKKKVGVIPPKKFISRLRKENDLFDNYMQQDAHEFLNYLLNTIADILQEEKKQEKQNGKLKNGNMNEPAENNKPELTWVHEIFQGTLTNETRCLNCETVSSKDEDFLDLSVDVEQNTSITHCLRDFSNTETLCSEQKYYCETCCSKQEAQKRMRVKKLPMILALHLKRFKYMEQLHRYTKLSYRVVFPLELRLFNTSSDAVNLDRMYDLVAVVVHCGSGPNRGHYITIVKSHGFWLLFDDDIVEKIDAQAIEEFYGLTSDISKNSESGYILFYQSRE
# How it was run: as §1
# [3] = biological target: T2, USP47 (UniProt Q96K76)
# T2 sequence (whole entry): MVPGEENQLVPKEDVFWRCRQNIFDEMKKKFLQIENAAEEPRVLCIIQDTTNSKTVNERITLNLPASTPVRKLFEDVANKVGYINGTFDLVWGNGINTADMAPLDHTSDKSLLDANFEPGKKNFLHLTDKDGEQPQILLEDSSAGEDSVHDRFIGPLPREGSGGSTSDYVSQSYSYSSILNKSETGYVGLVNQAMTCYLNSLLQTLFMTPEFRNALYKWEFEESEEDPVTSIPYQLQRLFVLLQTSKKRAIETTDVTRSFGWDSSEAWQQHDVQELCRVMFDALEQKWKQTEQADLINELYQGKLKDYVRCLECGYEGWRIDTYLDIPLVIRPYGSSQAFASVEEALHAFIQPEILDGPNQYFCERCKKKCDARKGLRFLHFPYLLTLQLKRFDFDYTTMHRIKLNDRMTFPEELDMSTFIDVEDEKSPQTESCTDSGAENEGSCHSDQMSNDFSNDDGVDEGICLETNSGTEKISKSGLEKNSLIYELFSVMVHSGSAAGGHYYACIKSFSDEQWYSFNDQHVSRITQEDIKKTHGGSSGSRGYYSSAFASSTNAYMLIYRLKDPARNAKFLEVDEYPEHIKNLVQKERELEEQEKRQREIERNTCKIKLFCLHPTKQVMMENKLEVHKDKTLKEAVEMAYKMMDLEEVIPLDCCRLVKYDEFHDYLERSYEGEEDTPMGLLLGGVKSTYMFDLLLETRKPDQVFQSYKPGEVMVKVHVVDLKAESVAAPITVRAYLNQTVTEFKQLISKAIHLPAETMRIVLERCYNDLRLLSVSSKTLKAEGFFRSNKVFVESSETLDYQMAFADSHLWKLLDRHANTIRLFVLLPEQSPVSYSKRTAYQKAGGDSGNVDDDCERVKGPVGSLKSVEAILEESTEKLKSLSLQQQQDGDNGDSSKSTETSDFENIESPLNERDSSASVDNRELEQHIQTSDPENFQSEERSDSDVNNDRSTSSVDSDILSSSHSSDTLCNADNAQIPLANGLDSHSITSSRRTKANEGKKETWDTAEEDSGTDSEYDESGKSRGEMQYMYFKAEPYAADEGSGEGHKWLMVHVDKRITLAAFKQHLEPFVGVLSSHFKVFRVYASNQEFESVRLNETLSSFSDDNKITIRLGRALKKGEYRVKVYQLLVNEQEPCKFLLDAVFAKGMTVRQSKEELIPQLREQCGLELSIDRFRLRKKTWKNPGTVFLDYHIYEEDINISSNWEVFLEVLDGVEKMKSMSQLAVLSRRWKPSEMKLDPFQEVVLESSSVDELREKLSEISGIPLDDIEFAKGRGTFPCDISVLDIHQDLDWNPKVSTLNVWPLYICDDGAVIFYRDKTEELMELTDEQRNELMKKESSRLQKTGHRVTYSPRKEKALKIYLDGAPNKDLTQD
# How it was run: as §1
# [4] = biological target: T3, USP48 (UniProt Q86UV5)
# T3 sequence (whole entry): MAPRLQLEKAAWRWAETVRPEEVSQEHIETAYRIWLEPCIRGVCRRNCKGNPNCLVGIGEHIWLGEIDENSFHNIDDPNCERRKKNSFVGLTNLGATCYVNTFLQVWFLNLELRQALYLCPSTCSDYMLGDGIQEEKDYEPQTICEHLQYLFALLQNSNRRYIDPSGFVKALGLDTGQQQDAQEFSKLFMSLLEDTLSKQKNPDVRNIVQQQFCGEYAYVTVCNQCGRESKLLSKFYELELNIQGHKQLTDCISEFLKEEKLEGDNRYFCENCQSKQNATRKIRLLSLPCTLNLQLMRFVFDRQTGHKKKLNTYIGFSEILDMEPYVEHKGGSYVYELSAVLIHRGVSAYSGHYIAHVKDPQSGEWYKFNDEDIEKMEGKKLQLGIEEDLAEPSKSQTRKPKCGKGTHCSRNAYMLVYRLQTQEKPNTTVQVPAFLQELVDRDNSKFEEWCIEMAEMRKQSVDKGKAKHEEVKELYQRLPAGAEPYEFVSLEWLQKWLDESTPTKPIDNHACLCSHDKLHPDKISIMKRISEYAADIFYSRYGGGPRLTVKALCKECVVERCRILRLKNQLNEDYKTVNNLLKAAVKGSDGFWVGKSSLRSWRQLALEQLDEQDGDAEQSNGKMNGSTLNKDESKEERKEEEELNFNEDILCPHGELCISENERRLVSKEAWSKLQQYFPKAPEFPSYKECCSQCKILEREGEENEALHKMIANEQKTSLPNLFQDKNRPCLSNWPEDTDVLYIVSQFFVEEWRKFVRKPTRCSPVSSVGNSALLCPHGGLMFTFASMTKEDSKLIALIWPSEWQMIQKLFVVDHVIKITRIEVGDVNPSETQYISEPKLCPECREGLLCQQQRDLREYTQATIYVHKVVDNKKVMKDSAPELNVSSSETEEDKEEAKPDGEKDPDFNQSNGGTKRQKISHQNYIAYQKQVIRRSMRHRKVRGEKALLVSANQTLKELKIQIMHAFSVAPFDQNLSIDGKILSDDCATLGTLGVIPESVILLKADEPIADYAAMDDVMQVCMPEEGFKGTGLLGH
# How it was run: as §1
# [5] = biological target: T4, USP5 (UniProt P45974)
# T4 sequence (whole entry): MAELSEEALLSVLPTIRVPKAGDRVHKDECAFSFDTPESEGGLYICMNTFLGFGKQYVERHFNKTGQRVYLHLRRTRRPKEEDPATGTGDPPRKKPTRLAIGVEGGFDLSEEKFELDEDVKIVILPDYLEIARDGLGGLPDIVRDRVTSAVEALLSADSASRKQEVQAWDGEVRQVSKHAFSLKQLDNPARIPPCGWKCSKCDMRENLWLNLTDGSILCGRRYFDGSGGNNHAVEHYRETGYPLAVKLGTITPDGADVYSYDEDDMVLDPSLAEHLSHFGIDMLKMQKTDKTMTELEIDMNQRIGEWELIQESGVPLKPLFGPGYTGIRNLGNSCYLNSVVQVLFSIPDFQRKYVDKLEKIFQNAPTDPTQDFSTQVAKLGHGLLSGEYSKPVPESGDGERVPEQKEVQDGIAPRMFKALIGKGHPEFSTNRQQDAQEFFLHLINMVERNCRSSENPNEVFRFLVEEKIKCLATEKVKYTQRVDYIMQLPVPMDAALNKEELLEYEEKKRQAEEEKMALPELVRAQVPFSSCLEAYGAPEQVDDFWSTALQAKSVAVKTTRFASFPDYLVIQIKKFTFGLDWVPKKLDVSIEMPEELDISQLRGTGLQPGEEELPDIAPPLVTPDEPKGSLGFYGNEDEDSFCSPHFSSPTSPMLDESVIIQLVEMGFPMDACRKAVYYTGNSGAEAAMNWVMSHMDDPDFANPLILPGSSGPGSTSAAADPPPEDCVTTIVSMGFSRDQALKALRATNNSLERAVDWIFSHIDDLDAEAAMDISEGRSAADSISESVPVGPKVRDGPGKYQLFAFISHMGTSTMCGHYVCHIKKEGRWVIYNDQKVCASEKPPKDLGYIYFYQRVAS
# How it was run: as §1
# [6] = biological target: USP54 (UniProt Q70EL1)
# Sequence of USP54 (Q70EL1 whole entry): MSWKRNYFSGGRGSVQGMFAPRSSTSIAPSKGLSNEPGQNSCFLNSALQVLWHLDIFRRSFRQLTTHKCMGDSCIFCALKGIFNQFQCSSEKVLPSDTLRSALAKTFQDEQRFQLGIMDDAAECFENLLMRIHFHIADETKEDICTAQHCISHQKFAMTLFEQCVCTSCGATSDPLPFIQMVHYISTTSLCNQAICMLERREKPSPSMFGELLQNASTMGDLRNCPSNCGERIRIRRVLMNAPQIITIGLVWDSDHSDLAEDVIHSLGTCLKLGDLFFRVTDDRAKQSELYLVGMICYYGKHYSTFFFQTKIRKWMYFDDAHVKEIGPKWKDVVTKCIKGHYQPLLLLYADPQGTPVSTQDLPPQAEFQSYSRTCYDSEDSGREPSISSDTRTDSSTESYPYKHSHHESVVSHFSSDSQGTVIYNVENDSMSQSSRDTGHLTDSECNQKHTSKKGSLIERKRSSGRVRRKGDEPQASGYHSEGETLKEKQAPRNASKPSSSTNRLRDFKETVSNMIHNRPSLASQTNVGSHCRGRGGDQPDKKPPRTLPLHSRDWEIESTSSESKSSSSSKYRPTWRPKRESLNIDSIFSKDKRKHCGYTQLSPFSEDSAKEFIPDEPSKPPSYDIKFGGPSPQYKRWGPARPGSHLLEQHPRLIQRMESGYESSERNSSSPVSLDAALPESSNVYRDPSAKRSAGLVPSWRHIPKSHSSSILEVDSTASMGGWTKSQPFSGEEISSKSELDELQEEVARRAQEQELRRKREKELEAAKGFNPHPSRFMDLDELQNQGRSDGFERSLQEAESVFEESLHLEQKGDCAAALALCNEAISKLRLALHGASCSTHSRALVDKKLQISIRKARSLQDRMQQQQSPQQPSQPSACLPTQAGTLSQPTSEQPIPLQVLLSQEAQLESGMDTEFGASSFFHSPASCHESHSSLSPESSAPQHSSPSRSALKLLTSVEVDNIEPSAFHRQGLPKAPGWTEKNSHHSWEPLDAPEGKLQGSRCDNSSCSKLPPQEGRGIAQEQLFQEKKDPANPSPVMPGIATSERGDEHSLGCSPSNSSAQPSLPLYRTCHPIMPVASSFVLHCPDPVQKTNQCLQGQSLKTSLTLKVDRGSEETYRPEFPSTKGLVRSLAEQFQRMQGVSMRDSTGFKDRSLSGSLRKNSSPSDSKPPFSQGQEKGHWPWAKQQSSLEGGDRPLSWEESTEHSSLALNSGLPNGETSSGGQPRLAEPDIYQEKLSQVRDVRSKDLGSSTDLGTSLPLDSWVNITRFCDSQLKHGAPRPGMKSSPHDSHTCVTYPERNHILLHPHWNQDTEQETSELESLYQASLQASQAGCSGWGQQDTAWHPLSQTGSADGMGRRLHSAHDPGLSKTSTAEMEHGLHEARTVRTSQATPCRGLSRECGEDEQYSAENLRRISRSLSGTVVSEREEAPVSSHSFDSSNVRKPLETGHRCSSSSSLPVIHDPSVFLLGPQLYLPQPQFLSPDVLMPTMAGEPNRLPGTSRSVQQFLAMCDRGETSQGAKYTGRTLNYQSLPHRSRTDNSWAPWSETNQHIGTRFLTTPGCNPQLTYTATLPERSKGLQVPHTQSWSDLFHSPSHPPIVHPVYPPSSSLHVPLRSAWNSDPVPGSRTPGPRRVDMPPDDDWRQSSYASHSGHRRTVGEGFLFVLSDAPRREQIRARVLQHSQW
# How it was run: as §1
# [7] = biological target: USP7 (UniProt Q93009)
# Sequence of USP7 (Q93009 whole entry, looked up): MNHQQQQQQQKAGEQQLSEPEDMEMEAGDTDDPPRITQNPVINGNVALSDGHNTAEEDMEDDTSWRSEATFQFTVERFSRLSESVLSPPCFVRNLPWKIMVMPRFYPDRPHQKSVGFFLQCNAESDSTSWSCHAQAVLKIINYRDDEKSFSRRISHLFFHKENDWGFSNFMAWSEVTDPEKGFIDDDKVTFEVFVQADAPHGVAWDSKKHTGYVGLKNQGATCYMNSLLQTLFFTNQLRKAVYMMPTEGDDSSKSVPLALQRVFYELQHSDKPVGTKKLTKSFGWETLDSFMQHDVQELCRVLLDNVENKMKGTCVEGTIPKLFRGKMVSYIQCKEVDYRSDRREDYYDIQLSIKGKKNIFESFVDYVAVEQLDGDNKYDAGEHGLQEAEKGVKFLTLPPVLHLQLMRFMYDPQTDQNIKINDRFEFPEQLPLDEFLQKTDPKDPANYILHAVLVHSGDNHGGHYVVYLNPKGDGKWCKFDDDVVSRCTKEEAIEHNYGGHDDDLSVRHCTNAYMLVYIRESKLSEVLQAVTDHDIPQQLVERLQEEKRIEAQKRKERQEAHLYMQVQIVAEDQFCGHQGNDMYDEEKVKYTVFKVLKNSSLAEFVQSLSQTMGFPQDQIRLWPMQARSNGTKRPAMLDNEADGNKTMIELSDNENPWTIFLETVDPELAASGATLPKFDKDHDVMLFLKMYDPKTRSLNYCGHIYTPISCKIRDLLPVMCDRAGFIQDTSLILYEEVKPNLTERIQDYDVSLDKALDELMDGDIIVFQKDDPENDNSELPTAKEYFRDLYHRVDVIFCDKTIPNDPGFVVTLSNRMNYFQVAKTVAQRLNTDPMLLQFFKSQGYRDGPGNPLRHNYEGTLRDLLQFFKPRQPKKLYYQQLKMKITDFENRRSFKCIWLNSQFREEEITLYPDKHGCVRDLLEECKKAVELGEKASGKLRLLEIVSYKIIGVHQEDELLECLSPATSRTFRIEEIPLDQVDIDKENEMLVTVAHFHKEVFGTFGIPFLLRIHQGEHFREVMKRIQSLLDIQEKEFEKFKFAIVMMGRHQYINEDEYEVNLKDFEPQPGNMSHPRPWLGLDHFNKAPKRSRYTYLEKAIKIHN
# How it was run: as §1
# [8] = biological target: T5, USP8 (UniProt P40818)
# T5 sequence (whole entry): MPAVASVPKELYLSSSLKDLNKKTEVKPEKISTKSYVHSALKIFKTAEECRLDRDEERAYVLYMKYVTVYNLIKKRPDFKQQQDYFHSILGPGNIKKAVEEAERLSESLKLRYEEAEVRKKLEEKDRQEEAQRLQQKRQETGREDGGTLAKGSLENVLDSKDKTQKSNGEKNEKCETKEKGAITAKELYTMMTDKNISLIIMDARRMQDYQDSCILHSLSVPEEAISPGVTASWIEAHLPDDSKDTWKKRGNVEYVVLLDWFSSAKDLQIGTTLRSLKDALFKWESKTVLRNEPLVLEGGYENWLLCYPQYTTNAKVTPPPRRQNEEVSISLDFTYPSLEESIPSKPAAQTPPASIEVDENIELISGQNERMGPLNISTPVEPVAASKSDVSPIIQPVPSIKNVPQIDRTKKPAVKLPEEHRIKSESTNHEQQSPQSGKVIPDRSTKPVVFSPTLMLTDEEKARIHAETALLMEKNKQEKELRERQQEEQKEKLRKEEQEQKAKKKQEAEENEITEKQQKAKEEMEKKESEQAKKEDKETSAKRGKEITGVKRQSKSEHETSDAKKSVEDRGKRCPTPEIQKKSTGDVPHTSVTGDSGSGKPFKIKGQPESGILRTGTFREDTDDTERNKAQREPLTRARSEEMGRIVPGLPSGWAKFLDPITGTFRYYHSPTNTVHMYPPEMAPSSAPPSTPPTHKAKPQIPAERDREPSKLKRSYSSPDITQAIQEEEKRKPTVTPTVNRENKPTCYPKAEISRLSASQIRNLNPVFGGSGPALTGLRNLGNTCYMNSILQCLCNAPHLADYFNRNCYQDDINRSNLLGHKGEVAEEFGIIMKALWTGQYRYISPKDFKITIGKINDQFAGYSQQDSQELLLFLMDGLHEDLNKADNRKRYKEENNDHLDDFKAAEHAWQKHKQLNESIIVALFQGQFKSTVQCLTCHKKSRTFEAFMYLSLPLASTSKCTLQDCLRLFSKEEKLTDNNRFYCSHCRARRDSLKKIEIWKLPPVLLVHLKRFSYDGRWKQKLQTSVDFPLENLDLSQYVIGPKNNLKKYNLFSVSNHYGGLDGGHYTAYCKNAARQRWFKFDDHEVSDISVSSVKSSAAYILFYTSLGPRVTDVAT
# How it was run: as §1
structure (smiles),measurement,setting,value
O=C(CCl)N1CCCN(C(=O)c2ccc(Cl)cc2)CC1,log2 ratio of Biotin-Ahx-Ub-VS probe labelling,[1],-0.0422
same,log2 ratio of Biotin-Ahx-Ub-VS probe labelling,[2],-0.129
same,log2 ratio of Biotin-Ahx-Ub-VS probe labelling,[3],-0.76
same,log2 ratio of Biotin-Ahx-Ub-VS probe labelling,[4],-1.16 (active)
same,log2 ratio of Biotin-Ahx-Ub-VS probe labelling,[5],0.0155
same,log2 ratio of Biotin-Ahx-Ub-VS probe labelling,[6],0.842
same,log2 ratio of Biotin-Ahx-Ub-VS probe labelling,[7],-1.18 (active)
same,log2 ratio of Biotin-Ahx-Ub-VS probe labelling,[8],-0.354
